Screens deposited in PubChem BioAssay by National Center for Advancing Translational Sciences (NCATS).
Tb PFK inh: inhibitors of T. brucei phosphofructokinase; O15648; T. brucei PFK, ADP-Glo luminescence; Potency, µM (series often up to 57.5 µM), usual class: inhibitors; 0.17% of 330,000 active; AID 485367; also: nearly all actives have a fitted effect of over 60% in size
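1.25 nM PFK with 0.5 mM F6P and 0.1 mM ATP in 0.1 M TEA pH 8.0, 5 mM MgCl2, incubated 45 min at room temperature; ADP measured by ADP-Glo luminescence; compounds titrated up to 57 uM.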
gsp agonist: activates gsp, the McCune-Albright syndrome mutation | gsp mutant cells, cAMP HTRF, 30 min | Potency, µM (top dose mostly 76.9 µM), hits mostly activators | 0.13% of 340,000 active | AID 624287; active = well fitted activation curve with a large enough effect; inconclusive = small, poorly fitted or top-dose-only effect, or another doubt; inactive = no such curve, though single readings can be large or run the other way; cell line not stated here;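 also: phosphodiesterase inhibitor Ro 20-1724 added with compounds to block cAMP breakdown; nearly all actives have a fitted effect of over 60% in size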
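Cells stably selected in G418 were plated at 2000/well, grown 16-24 hr, then given compounds in DMSO with the PDE inhibitor […] (300 uM solution added) for 30 min at 37C; cAMP was read by HTRF.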
p53 reactivator: re-activators of mutant p53. Potency, µM (doses to about 92.2 µM), usual class: activators. H1299 p53-A138V BP100-luciferase reporter, luminescence, 24 h. AID 504706. 0.063% of 320,000 active; also: nearly all actives have a fitted effect of over 45% in size
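H1299 (p53-null), stable ts p53-A138V + BP100-Luc; 1000 cells/well, Opti-MEM/10% FBS; cpd 4 pt, 1:5; 24 h, 37 deg C, 5% CO2; detection reagent 10 min RT; luminescence.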
RXFP1 agonist: agonists of human relaxin receptor RXFP1; Potency, µM (doses to about 57.5 µM), hits mostly activators; Q9HBX9; HEK293T-RXFP1 cAMP TR-FRET, 30 min; response scale: percent of porcine relaxin response, buffer zero; 0.3% of 370,000 active; also: nearly all actives have a fitted effect of over 60% in size
Target sequence (Q9HBX9 whole entry, looked up): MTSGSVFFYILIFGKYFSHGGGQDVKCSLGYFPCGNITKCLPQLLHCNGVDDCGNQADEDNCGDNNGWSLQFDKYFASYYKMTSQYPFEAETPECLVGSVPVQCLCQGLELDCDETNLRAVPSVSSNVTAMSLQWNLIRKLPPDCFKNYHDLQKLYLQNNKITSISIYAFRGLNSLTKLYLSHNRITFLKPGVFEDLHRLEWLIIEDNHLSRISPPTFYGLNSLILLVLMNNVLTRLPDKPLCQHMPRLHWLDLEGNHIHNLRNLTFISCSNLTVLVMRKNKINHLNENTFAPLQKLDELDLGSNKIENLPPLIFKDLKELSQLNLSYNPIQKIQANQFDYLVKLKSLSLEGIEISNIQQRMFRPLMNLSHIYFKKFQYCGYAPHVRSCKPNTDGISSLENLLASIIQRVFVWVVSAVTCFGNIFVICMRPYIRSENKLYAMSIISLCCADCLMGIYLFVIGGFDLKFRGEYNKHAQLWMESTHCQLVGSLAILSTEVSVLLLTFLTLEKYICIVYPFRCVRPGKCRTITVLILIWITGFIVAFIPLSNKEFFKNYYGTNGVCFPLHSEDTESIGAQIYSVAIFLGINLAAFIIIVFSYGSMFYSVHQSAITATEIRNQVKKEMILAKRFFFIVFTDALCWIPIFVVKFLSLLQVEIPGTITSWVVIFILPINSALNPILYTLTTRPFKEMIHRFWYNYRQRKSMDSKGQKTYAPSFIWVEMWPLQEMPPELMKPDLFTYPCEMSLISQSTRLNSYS
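HEK293 cells stably expressing RXFP1, treated 30 min at 37C with compounds plus PDE4 inhibitor Ro 20174; cAMP measured by HTRF TR-FRET. Normalized to buffer and 29 nM porcine relaxin; EC50 by Hill fit.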
RXFP1 antagonist: RXFP1 (human) relaxin receptor antagonism; HEK293-RXFP1, relaxin-stimulated cAMP HTRF, 30 min; hits give low values; activity change, negative = inhibition, % at 57.5 µM; 0.59% of 350,000 active;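 active = activity change of -60% or lower, but not beyond a set lower limit; inconclusive = change between -60% and -40%, or beyond the set limit; inactive = change above -40%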
gsp antagonist: antagonists of gsp mutant (McCune-Albright syndrome). gsp-mutant cells, cAMP HTRF, 30 min. Potency, µM (highest dose often 76.9 µM), usual class: inhibitors. 0.4% of 340,000 active. AID 624288; calls by dose curve; cell line not stated here;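 also: intracellular cAMP measured with PDE inhibitor Ro 20-1724 present during compound exposure; nearly all actives have a fitted effect of over 65% in size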
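HTRF cAMP measurement after 30 min RT detection following 30 min, 37C compound treatment alongside […] (added as 300 uM solution) in G418-selected cells seeded at 2000/well and grown 16–24 h.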
Each line names hits and unclear results; the compound was inactive in the other large screens; ! = not confirmed by another sample. Compounds with a hit are over-represented: about 1.1% of the library has one in this group of screens. Unless noted, calls follow the shape of the dose curve; as a rule, active = well fitted curve in the direction sought with a large enough effect; inconclusive = small, poorly fitted or top-dose-only effect, or another doubt; inactive = no such curve, though single readings can be large; an effect the other way counts as inactive or inconclusive.

COc1ccccc1N1CCN(C(=O)Cn2c(=O)n3nc(-c4ccc(C)cc4)nc3c3ccccc32)CC1	none (no result: Tb PFK inh, gsp agonist, p53 reactivator, gsp antagonist)
Cc1sc2nc(SCC(=O)Nc3cccc(S(N)(=O)=O)c3)[nH]c(=O)c2c1C	none (no result: RXFP1 agonist)
CCCCN(C)CCn1c(=S)[nH]c2cc(OCC)c(OCC)cc2c1=O	none
O=C(Nc1nc2cc3c(cc2s1)OCO3)C1CCCCC1	p53 reactivator inconclusive
COC(=O)c1cccc(NC(=O)CCSc2ccc(Cl)cc2)c1C	none
C[C@]12C(=O)N(c3ccc(F)cc3)C(=O)N1[C@@H]1c3ccccc3OC[C@@H]1[C@H]2c1ccccc1	none (no result: p53 reactivator, RXFP1 antagonist)
CCCC1COC(Cn2cncn2)(c2ccc(C)cc2)O1 (stereo unspecified)	p53 reactivator inconclusive
Cc1cc(C)n(-c2ccc(C(=O)Nc3ccc(C)c(S(=O)(=O)N4CCOCC4)c3)cc2)n1	gsp antagonist 35µM
O=C(Nc1ccc(Cl)c(Cl)c1)c1ccccc1	Tb PFK inh inconclusive, p53 reactivator inconclusive, gsp antagonist 11µM (no result: gsp agonist, RXFP1 antagonist)
COc1cc(NC(=O)COc2cccc3c2OC(C)(C)C3)cc(OC)c1OC	gsp antagonist 35.5µM
CCc1nc(N2CCN(C(=S)NCCCOC)CC2)c2c3c(sc2n1)CCCC3	gsp antagonist 7.1µM (no result: p53 reactivator)
CN1CCc2c(sc(NC(=O)CS(=O)(=O)c3ccccc3)c2C(N)=O)C1	RXFP1 antagonist -63, gsp antagonist inconclusive
O=C(NC(Cc1c[nH]c2ccccc12)C(=O)Nc1ccc(OC(F)(F)F)cc1)c1cccs1 (stereo unspecified)	Tb PFK inh inconclusive, RXFP1 antagonist -71
CCOc1cc(/C=C2\CCC/C(=C\c3cc(Cl)c(O)c(OCC)c3)C2=O)cc(Cl)c1O	RXFP1 antagonist -68.8
COCCNC(=O)c1ccc(NC(=O)C2(c3ccccc3)CCCC2)cc1	none
O=C(CNC(=O)c1cccc(OC(F)F)c1)OCC(=O)c1ccccc1	none
O=C(CSc1ccc2nnc(-c3cccs3)n2n1)N1CCOCC1	gsp agonist inconclusive (no result: Tb PFK inh, p53 reactivator, RXFP1 agonist, RXFP1 antagonist)
Cc1ccc(/C=N/NC(=O)C2CC(=O)N(c3ccccc3)C2)s1 (stereo unspecified)	none
Cc1ccc(S(=O)(=O)N2CCOCC2)cc1NC(=O)CSc1ccc(Cl)cc1	Tb PFK inh inconclusive
CCCC(=O)Nc1nc(C)c(C(C)=O)s1	gsp agonist inconclusive, RXFP1 agonist 17.8µM
CC[n+]1c(/C=C/c2ccc(OC)c(OC)c2)ccc2ccccc21	none
O=C(CCCN1C(=O)/C(=C\c2cccs2)SC1=S)Nc1ccccc1O	none (no result: Tb PFK inh, p53 reactivator, RXFP1 agonist, gsp antagonist)
CN(C)c1nc(-c2cn(CCC#N)c3ccccc23)cs1	RXFP1 antagonist -81.9, gsp antagonist inconclusive
CCc1nc(SCc2ccc(F)cc2)[nH]c(=O)c1C#N	gsp antagonist 35µM
CC1(C)NC(=O)N(CCCSc2ccc(Cl)cc2)C1=O	none
CCS(=O)(=O)c1oc(-c2ccc(F)cc2)nc1S(=O)(=O)c1ccccc1	RXFP1 antagonist -107 (no result: Tb PFK inh, gsp agonist, p53 reactivator, gsp antagonist)
COc1ccc(-c2csc(NC(=S)NC(=O)c3ccco3)n2)cc1	none
O=C(CS(=O)(=O)c1nc(-c2ccc(Cl)cc2)cn1-c1ccccc1)Nc1cccc(Cl)c1	RXFP1 antagonist inconclusive (no result: Tb PFK inh, gsp agonist, p53 reactivator, gsp antagonist)
O=C1/C(=C/c2ccc([N+](=O)[O-])cc2)Oc2cc(O)ccc21	p53 reactivator inconclusive, gsp antagonist 22µM
O=C(O)CCCCCN1C(=O)/C(=C/c2cn(-c3ccccc3)nc2-c2cccs2)SC1=S	gsp agonist inconclusive, gsp antagonist 35µM (no result: Tb PFK inh, p53 reactivator, RXFP1 agonist)
CCN1C(=O)/C(=C\C(=O)c2cccs2)c2cc(Br)ccc21	RXFP1 antagonist -66
CCOC(=O)CNC(=S)N(Cc1ccco1)Cc1ccccc1Cl	gsp antagonist 40µM
Cc1c(C(=O)N2CCOCC2)c(S(=O)(=O)Nc2ccccc2F)c(C)n1C	gsp agonist inconclusive
Cc1ccc(N2CC(C(=O)Nc3ccc4c(c3)OCCO4)CC2=O)cc1 (stereo unspecified)	none
O=C(CSc1nnc2ccccn12)N1CCc2ccccc2C1	gsp agonist inconclusive
O=C(Nc1ccccc1N1CCOCC1)c1ccccc1NS(=O)(=O)c1ccc(F)cc1	RXFP1 antagonist inconclusive
Cc1cc(N2C(=O)C(O)=C(C(=O)c3cc4ccccc4o3)C2c2ccc(Br)cc2)no1 (stereo unspecified)	gsp agonist 3.5µM, RXFP1 agonist 22µM
Cc1ccc(C(OCC(O)CN2CCCCC2)c2ccccc2)cc1 (stereo unspecified)	none
CCCCCCn1c2c(c(=N)c3c1CCC3)CCC2	gsp antagonist 35µM
COc1cc(/C=N/NC(=O)c2ccccn2)ccc1OC(=O)c1ccccc1Br	RXFP1 antagonist -97.3, gsp antagonist inconclusive
Cn1c(=O)c([N+](=O)[O-])c(-n2ccnc2)c2ccccc21	RXFP1 antagonist -110, gsp antagonist inconclusive
COc1cc2nc(Nc3ccc(C)c(Cl)c3)nc(N)c2cc1OC	none
CCCCCn1c(CCNC(=O)CCC)nc2ccccc21	none
CN(C)c1ccc(CN2CCc3nc(N4CCN(c5ccccn5)CC4)ncc3C2)cc1	RXFP1 antagonist -62.7 (no result: Tb PFK inh, gsp agonist, p53 reactivator, gsp antagonist)
Cc1cccc(Nc2nnc(SCC(O)=C(C#N)c3nc4ccccc4[nH]3)s2)c1	RXFP1 antagonist -81 (no result: Tb PFK inh, p53 reactivator, RXFP1 agonist)
O=C(Nc1c(S(=O)(=O)c2ccccc2)csc1Br)c1ccccc1Cl	none
O=C(Nc1cc(Cl)ccc1O)c1cc(-c2ccc3c(c2)OCO3)on1	none (no result: Tb PFK inh, gsp agonist, p53 reactivator, gsp antagonist)
Cc1ccc(NC(=S)NCC2CCN(C(C)c3ccccc3)C2)cc1 (stereo unspecified)	none
COc1cccc(C(=O)Nc2nnc(-c3ccccc3)s2)c1OC	gsp agonist inconclusive
Cc1nc(C)c(CCNS(=O)(=O)c2ccc(F)cc2)s1	none (no result: Tb PFK inh, gsp agonist, p53 reactivator, RXFP1 antagonist, gsp antagonist)
COc1ccc(N(CC(=O)Nc2ccc(F)c(F)c2)S(=O)(=O)c2c(C)n[nH]c2C)cc1	RXFP1 antagonist -86, gsp antagonist inconclusive
Cc1cc(OCC(=O)NCCN2CCOCC2)ccc1Br	none
COc1ccc(-c2nn(-c3ccccc3)cc2/C=C2/SC(=S)N(CCC(=O)O)C2=O)c(C)c1	gsp antagonist 32µM
Cc1c(CCC(=O)O)c(=O)oc2c(C)c3occ(-c4ccc(Br)cc4)c3cc12	none
Cn1c2c(c(=O)n(C)c1=O)C(C(F)(F)F)(C(F)(F)F)N=C(c1ccc(Cl)cc1)N2	gsp antagonist 39.8µM
